{"source": "PubChem BioAssay (NCI)", "note": "The panel holds about 83,000 compounds, 20% with a hit somewhere; the sample as a whole holds those more often.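 Negative percent growth values reflect cell death: -40 means 40% of the cells present at the start died, and -100 means all died.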 Active and inactive are the calls of the source."}
{"system": "COLO 205 colon", "experiment": "NCI-60 one-dose screen, 48 h (100 = growth as untreated, 0 = no growth, -100 = all killed)", "conditions": "10 µM unless noted", "description": "Cells are grown in 96 well plates and exposed to the test compound for 48 hours. Compounds are tested at a single concentration, which is 10^-5 M for most compounds. The reported endpoint is percent growth (GI% or GIPRCNT), where numbers from 0 - 100% represent growth inhibition, and numbers from -100% - 0 represent cell death. For example, a value of 40 represents 60% growth inhibition. A value of 0 means no net growth occurred over the course of the experiment. A value of -40 indicates 40% of cells at the beginning of the experiment died by the end of the experiment. A value of -100 means all cells are dead at the end of the experiment.\nNCI-60 Human Tumor Cell Lines Screen was performed using the standard one-dose NCI protocol, which is described in more detail at https://dtp.cancer.gov/discovery_development/nci-60/default.htm.\nCompounds with GIPRCNT values below 10 were considered active. Activity score was based on GIPRCNT using the following formula: […]\nScore is 0 for GIPRCNT values of 100 or above, 50 for GIPRCNT values of 0, and 100 for GIPRCNT values of -100."}
{"molecule": "COc1cc2c(c(OC)c1OC)CCC(c1cccc(NC(=O)c3cccc(Br)c3)c1)O2", "note": "(stereo not given)", "growth": "98.3% (inactive)"}
{"molecule": "CC(C)(C)CC(C)(C)n1nnnc1C(NC12CC3CC(CC(C3)C1)C2)c1ccccc1", "note": "(stereo not given)", "growth": "122% (inactive)"}
{"molecule": "CC(Sc1nc2ccccc2c(=O)n1CCc1ccc(S(N)(=O)=O)cc1)C(=O)Nc1ccc(Cl)cc1", "note": "(stereo not given)", "growth": "106% (inactive)"}
{"molecule": "CCOC(=O)c1cc(C(=O)c2ccc(Br)cc2)n2ccc(/C=C/c3cc[n+](CC(=O)c4ccc(OC)cc4)cc3)cc12", "growth": "91.7% (inactive)"}
{"molecule": "N=C1C(c2nc3ccccc3s2)=C(O)CN1c1cc(Cl)cc(Cl)c1", "growth": "90.6% (inactive)"}
{"molecule": "CC(=O)Nc1cccc(-c2ccc3c(c2)NC(=O)/C3=C\\c2ccc[nH]2)c1", "growth": "38.8% (inactive)"}
{"molecule": "O=C(/C=C/c1ccc(F)cc1)c1ccc(NC(=O)N2CCN(c3cc4c(cc3F)c(=O)c(C(=O)O)cn4C3CC3)CC2)cc1", "growth": "115% (inactive)"}
{"molecule": "COc1ccc(CC(C)=C(c2ccc(OCCN3CCCCCC3)cc2)c2ccc(OCCN3CCCCCC3)cc2)cc1", "growth": "-67.5% (active)"}
{"molecule": "COc1c(Cl)c2c(c(OC)c1OC)-c1ccc(SC)c(=O)cc1[C@@H](NC(=O)OCC(F)(F)F)CC2", "growth": "-0.15% (active)"}
{"molecule": "COc1cc2nc(-c3ccc(Cl)cc3)cc(OCCCN3CCCCC3)c2cc1OC", "growth": "16.1% (inactive)"}
{"molecule": "O=C(/C=C(/C=C/c1csc2ccccc12)OB(F)F)/C=C/c1csc2ccccc12", "growth": "-2% (active)"}
{"molecule": "O=C(C1CCC1)N1N=C(c2ccc(-n3ccc(C(F)(F)F)n3)cc2)CC1c1ccc[nH]1", "note": "(stereo not given)", "growth": "113% (inactive)"}
{"molecule": "Brc1ccc(Nc2csc(-c3ccccn3)n2)cc1", "growth": "111% (inactive)"}
{"molecule": "Cc1nnc2c(Cc3ccccc3)nc3ccccc3n12", "growth": "113% (inactive)"}
{"molecule": "OCc1cnc2ccccc2c1NC1CCCCCC1", "growth": "110% (inactive)"}
{"molecule": "c1ccc(-c2c(-c3ccccc3)[n+](Cc3ccc4ccccc4c3)c(-c3cccc4ccccc34)n2Cc2ccc3ccccc3c2)cc1", "growth": "-65% (active)"}
{"molecule": "Cc1c2cc[nH]c(=O)c2c(C)c2c1[nH]c1cc(OCCN3CCN(C)CC3)ccc12", "growth": "-10.1% (active)"}
{"molecule": "COc1ccc(/C=C2\\Oc3cc(OCCCCCN4CCCCC4)ccc3C2=O)cc1OC", "growth": "98.5% (inactive)"}
{"molecule": "C=C(CBr)[C@@H]1CC[C@]2(COC(C)=O)CC[C@]3(C)[C@H](CC[C@@H]4[C@@]5(C)CCCNC(C)(C)[C@@H]5CC[C@]43C)[C@@H]12", "growth": "48.1% (inactive)"}
{"molecule": "CC(=O)O[C@@H]1C2CCC3C(CC[C@@]4(C)C3CC[C@@H]4C(C)N(C)C)[C@@]2(C)CC[C@@H]1NC(=O)C=C(C)C", "note": "(stereo not given in full)", "growth": "-82.8% (active)"}
{"molecule": "COC(=O)N[C@H]1CCc2c(Cl)c(OC)c(OC)c(OC)c2-c2ccc(SC)c(=O)cc21", "growth": "-24.3% (active)"}
{"molecule": "O=C1Nc2cc(Cl)ccc2/C1=C\\c1c(-c2ccc(F)cc2)nc2ccccn12", "growth": "-33.1% (active)"}
{"molecule": "COc1cc(NC(=O)CSc2nc3ccc(C)cc3c(=O)n2Cc2ccccc2)cc(OC)c1OC", "growth": "88.6% (inactive)"}
{"molecule": "N/C(=N\\C(N)=N\\c1nc2ccccc2s1)c1cccc(Cl)c1", "growth": "101% (inactive)"}
{"molecule": "Cc1ccc(-c2[nH][nH]c(=O)c2-c2nc3ccccc3s2)cc1", "growth": "106% (inactive)"}
{"molecule": "CN1CCN(CCNc2nccc(-c3c(-c4cccc(O)c4)nc4sccn34)n2)S1(=O)=O", "growth": "17.6% (inactive)"}
{"molecule": "O=C1c2ccc3c4c(ccc(c24)C(=O)N1CCCNCc1ccccc1)C(=O)N(CCCNCc1ccccc1)C3=O", "growth": "-43.3% (active)"}
{"molecule": "N#C/C(=C\\c1ccc(Cl)cc1)n1nnc2cc(F)c(F)cc21", "growth": "8.61% (active)"}
{"molecule": "Cc1ccc(/C=C(/C#N)n2nnc3cccc(F)c32)cc1", "growth": "-19.5% (active)"}
{"molecule": "COc1cc(/C(C)=C(\\c2ccc(Cl)cc2)c2ccc(OCCN3CCCC3)cc2)ccc1F", "growth": "16.3% (inactive)"}
{"molecule": "O=C(/C=C(/C=C/c1coc2ccccc12)OB(F)F)/C=C/c1coc2ccccc12", "growth": "95.9% (inactive)"}
{"molecule": "Nc1n[nH]c2cccc(C#Cc3cccc(C(=O)Nc4cc(CN5CCOCC5)cc(C(F)(F)F)c4)c3)c12", "growth": "14.6% (inactive)"}
{"molecule": "CCCCCCNC(=O)Nc1ccc2cc3ccc(NC(=O)NCCCCCC)cc3nc2c1", "growth": "17.5% (inactive)"}
{"molecule": "Cc1cc2c(c(C)c1Cl)C(=O)/C(=C/c1ccc(O)c(O)c1)O2", "growth": "114% (inactive)"}
{"molecule": "N#Cc1cccc(-c2ccc3c(c2)NC(=O)/C3=C\\c2ccc[nH]2)c1", "growth": "3.47% (active)"}
{"molecule": "CCCCCCNC(=O)Oc1ccc(/C(=C(\\C)c2ccccc2)c2ccc(OCCN3CCCCC3)cc2)cc1", "growth": "5.73% (active)"}
{"molecule": "COc1cc(C2=NN(C(C)=O)C(c3cc(OC)c(OC)c(OC)c3)C2)ccc1O", "note": "(stereo not given)", "growth": "-17.2% (active)"}
{"molecule": "C#CCNC(=O)[C@H](Cc1ccccc1)NC(=O)[C@]12CC[C@@H](C(=C)C)[C@@H]1[C@H]1CC[C@@H]3[C@@]4(C)CCC(=O)C(C)(C)[C@@H]4CC[C@@]3(C)[C@]1(C)CC2", "growth": "78.7% (inactive)"}
{"molecule": "Oc1ccc(C2c3ccccc3Oc3ccccc32)c2cccnc12", "growth": "34.8% (inactive)"}
{"molecule": "CCNC(=O)Oc1ccc(/C(=C(\\C)c2ccccc2)c2ccc(OCCN(CC)CC)cc2)cc1", "growth": "52.2% (inactive)"}
